According to ChEMBL document CHEMBL3988442, “University of Dundee, Small-Polar-MMV Screening Library” (2021):

Key:
[1] = biological target: T1, Aspartate--tRNA(Asp/Asn) ligase (Mycobacterium tuberculosis (strain ATCC 25618 / H37Rv)) (UniProt P9WFW3); assay: Assay for Asp RNA synthetase-1 from Mycobacterium tuberculosis; assay type: functional; parameters: scale not given: direction of the effect not stated beside the values; details: 30 µM; also: in the data most compounds retested in dose-response had high values
T1 sequence (whole entry): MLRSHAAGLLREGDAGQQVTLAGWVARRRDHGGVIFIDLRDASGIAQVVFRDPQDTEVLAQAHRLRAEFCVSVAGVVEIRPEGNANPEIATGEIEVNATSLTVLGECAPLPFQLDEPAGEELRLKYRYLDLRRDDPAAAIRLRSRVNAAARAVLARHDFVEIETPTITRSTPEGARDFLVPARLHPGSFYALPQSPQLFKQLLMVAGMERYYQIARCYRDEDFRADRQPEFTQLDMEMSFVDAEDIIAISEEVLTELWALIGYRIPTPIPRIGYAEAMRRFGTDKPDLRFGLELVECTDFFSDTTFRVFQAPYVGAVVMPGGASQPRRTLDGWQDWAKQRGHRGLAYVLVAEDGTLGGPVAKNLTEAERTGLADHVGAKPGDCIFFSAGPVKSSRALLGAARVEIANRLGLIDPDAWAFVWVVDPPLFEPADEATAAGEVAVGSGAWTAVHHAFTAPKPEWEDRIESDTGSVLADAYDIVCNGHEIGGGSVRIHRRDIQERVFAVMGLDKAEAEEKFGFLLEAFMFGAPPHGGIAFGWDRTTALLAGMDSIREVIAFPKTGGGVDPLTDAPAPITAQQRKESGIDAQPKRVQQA

[2] = biological target: Shiga toxin 2 (Escherichia coli O157:H7) (UniProt P09385+P09386); assay: E. coli 0.157:H7 Shiga Toxin SOP - stx2 screening assay; assay type: functional; parameters: scale not given: direction of the effect not stated beside the values; details: 30 µM

Structure (SMILES)	Percent Effect [1] [%]	Percent Effect [2] [%]
CCn1nc(C)c2nc(C(C)C)nc(N3CCCCC3)c21	8.83	-36.2
CN(Cc1cnn(C)c1)C(=O)Cn1c(CS(C)(=O)=O)nc2ccccc21	-0.869	1.77
Cc1cc(C)cc(-c2cccc(CC3(C(=O)O)CCOCC3)c2)c1	2.93	-30
CNc1cc2c(nn1)CCN(C(=O)c1cccc3c1OCO3)C2	-7.31	1.76
CC(C)(C)NC(=O)C1CSCN1S(=O)(=O)c1ccc(F)cc1 (stereo not drawn)	5.02	1.58
CCCn1nc2c(cc1=O)CN(CC(=O)Nc1ccncc1)CC2	2.52	-19.5
CNC(=O)c1ccc(C2CN(C(=O)c3cncs3)CCO2)nc1 (stereo not drawn)	3.26	-3.71
Cc1nnc2n1CCN(C(=O)c1cc(Cl)c[nH]1)C2	-0.345	2.46
CS(=O)(=O)NC[C@@H]1OC[C@H]2CN(C(=O)c3ccc[nH]3)CC[C@H]21	3.32	0.898
CC(C)N(CC(N)=O)Cc1csc(COc2ccc(F)cc2)n1	-2.28	1.96
Cc1n[nH]c(C2CN(C(=O)c3cc(Cl)c[nH]3)CCO2)n1 (stereo not drawn)	2.37	-2.92
Cc1cc(CN(C)C(=O)c2ccnc(N(C)C)c2)no1	-3.84	-18.4
CCc1ncnc2c1CCN(C(=O)Cc1ccccn1)CC2	-1.97	-18.4
Cc1nc(C2CCCN(C(=O)c3sccc3C3CC3)C2)no1 (stereo not drawn)	-0.613	0.602
CCSc1cc(C(=O)NCc2ccccc2O)ccn1	2.33	11.7
Cc1ccc(NC2CCN(C(=O)c3cccc(F)c3F)CC2)nn1	-4.5	-17
O=C(c1cccnc1O)N(Cc1ccsc1)CC1CCCO1 (stereo not drawn)	-1.37	-27.4
c1cnc(NCc2noc3c2CN(C2CCOCC2)CC3)nc1	2.79	-7.78
O=C(C(CNCc1ccncc1)c1ccccc1)N1CCOCC1 (stereo not drawn)	11.7	-69.6
COc1cccc(CN2CCCC(Nc3cccc(F)c3)C2)c1O (stereo not drawn)	-1.31	11.2
CC(=O)N1CCCN(C(=O)NCc2ccccn2)CC1	3.93	16.9
O=C(c1ccnnc1)N1C[C@H](Oc2cccnc2)[C@H]2OCCC[C@H]21	2.1	3.62
CCOc1cc(CNC(=O)N2CCC(Cc3cnn(C)c3)C2)ccn1 (stereo not drawn)	-2.52	2.76
CCC(NC(=O)CC(F)(F)F)c1ccccc1OCC(=O)N1CCCC1 (stereo not drawn)	0.767	-16.8
COCC(c1cccc(C(F)(F)F)c1)N(C)C(=O)c1ccncc1 (stereo not drawn)	-1.77	-15.3

Structure (SMILES)	Percent Effect [1] [%]	Percent Effect [2] [%]
Cc1ccc(CN2CCC3(CC2)OC(C(=O)N(C)C)c2ccccc23)o1 (stereo not drawn)	3.43	-27.1
CC(C)CNc1nc(C(=O)/N=c2\[nH]nc(C(C)(C)C)s2)cs1	-0.96	-23.9
c1csc(-c2nc(CN3CCOC(Cn4cncn4)C3)co2)c1 (stereo not drawn)	21.8	19.9
CCNc1cc2c(nn1)CCN(C(=O)c1cccc3c1OCCO3)C2	7.68	-25.7
CC(=O)N1CCN(C(=O)CN2CCc3c(ncn3C3CC3)C2)CC1	1.82	-27.5
CN(C)C(=O)NCc1cc2n(n1)CCN(C[C@H]1[C@@H]3CNC[C@@H]31)C2	-4.99	-21.2
CC(NC(=O)NCCNc1ncccn1)c1cccs1 (stereo not drawn)	-2.58	-27.7
COc1ccc(C2CCCN2C(=O)NCCNc2ncccn2)cc1 (stereo not drawn)	10.2	-17.2
Cc1ccc(CNC(=O)NCc2csc(C)n2)cn1	-3.34	-8.48
Nc1nccc(NCc2cc3n(n2)CCCN(C2CCCCC2)C3)n1	-6	-9.53
CC(C)N1CC(C(=O)NCc2ccnc(-n3cccn3)c2)CC1=O (stereo not drawn)	-0.3	-49.1
O=C(Cc1ccc2c(c1)OCCO2)N1CCCC(n2ccnc2)C1 (stereo not drawn)	-4.41	-18.9
COc1ccc(CNC(=O)c2nn(C)c3c2CS(=O)(=O)CC3)cc1OC	-8.6	-18.6
Cc1ccccc1CCNC(=O)C1CC(=O)N(CC(F)(F)F)C1 (stereo not drawn)	4.08	9.05
COCCOc1cccc(C(=O)N2CCCC(n3cccn3)C2)c1 (stereo not drawn)	1.18	-14.5
Cc1cnn(CC2CCCN2C(=O)Cc2n[nH]c3ccccc23)c1 (stereo not drawn)	-2.71	12.2
CC(=O)Nc1nc(C(=O)NC(C)c2ccc3c(c2)OCCO3)cs1 (stereo not drawn)	-1.73	7.36
O=C(NCc1cccnc1)C1=NOC2(CCN(S(=O)(=O)C3CC3)C2)C1 (stereo not drawn)	-3.41	-21.8
CCNC(=O)[C@@H]1C[C@H](NC(=O)c2ccccc2C#N)CN1CCCSC	-0.866	0.196
c1ccc(-c2nc(CN3CCCC(Cn4cncn4)C3)co2)cc1 (stereo not drawn)	0.247	-67.5
CC(C)C(=O)N1CCN(C(=O)c2cscn2)[C@H]2CS(=O)(=O)C[C@H]21	-8.33	-5.71
CCOc1ccccc1C(CC(=O)Nc1ccc(C)cn1)NC(C)=O (stereo not drawn)	-0.122	14.7
CN1CCN(C[C@@H]2OC[C@H]3CN(Cc4ccsc4)CC[C@H]32)CC1	-4.08	3.13
Cn1c(CN2CCCC2c2noc(C3CC3)n2)cc(=O)n(C)c1=O (stereo not drawn)	-4.22	-7.03
CNC(=O)C1(c2cnccn2)CCCN1C(=O)c1ccccc1OC (stereo not drawn)	-4.66	-21.4

Structure (SMILES)	Percent Effect [1] [%]	Percent Effect [2] [%]
CCC(=O)N1CCN(Cc2cc(-c3ccncc3)nn2C)CC1	-0.849	-10.7
Cc1cccc(C(=O)NCc2ccc(N3CCCCC3)nc2)n1	2.43	-10.8
Cc1ccccc1OCCC(=O)N1CCCC(n2cncn2)C1 (stereo not drawn)	-3.32	2.85
Cc1cc(CN2CCN(C(c3ccccc3)c3ccccc3)CC2)no1	0.857	10.7
c1csc(CN2CCO[C@H]3[C@H](OCCN4CCCC4)CC[C@@H]32)n1	2.94	-36.8
CC(=O)N1CCn2cc(CNC(=O)c3cccn3C)nc2C1	1.43	-9.92
CCOC1COC2(CCN(S(=O)(=O)c3cccc(F)c3)CC2)C1 (stereo not drawn)	16.4	-13
O=S(=O)(NCC1CCN(c2ccccn2)CC1)c1ccccc1F	-0.51	-13.6
Cc1cc(C)c2cc(CNCc3ccccc3)c3nn(C)c(=O)n3c2c1	-2.43	-0.711
CC(C)C(=O)N1CCC(c2nc(O)cc(-c3ccncc3)n2)CC1	-2.46	3.51
CCOCCN1CCN(Cc2nnc(C3CC3)o2)CC1CC (stereo not drawn)	1.06	-12.2
O=C(Nc1cccnc1)N1CCC(n2ccc(C(F)(F)F)n2)CC1	-4.08	-16.7
CC(=O)Nc1nc(C(=O)Nc2ccc(N3CCCCC3)nc2)cs1	1.12	-46.3
O=S1(=O)CCN(Cc2cccnc2)[C@H]2CCN(c3ncccn3)CC[C@H]21	1.96	-36.2
CC(C)N(CC(N)=O)Cc1csc(Cc2ccccc2)n1	0.228	12
Cc1cccnc1NCCNC(=O)[C@H]1CNC[C@@H](C(=O)N2CCCC2)C1	-0.342	-7.88
NC(=O)CN1CCCN(C(=O)c2ccn(-c3ccccc3)n2)CC1	-2.4	6
CC(C)N1CCOCC2(CN(Cc3nccs3)CCO2)C1 (stereo not drawn)	2.14	-11.3
COc1ccccc1C1CNC(=O)c2nc(-c3ncc[nH]3)[nH]c2C1 (stereo not drawn)	2.38	-14.6
Cc1noc(C)c1C(=O)NCc1ccc(N2CCOC(C)C2)nc1 (stereo not drawn)	-1.75	-60.1
O=C(NCCc1ccn(-c2ccccc2)n1)N1CCC1	1.53	-11.7
CCN(C)c1ncnc2c1CCN(C(=O)N1CCCC1)CC2	9	-30.9
COc1ccc2c(c1)OC1(CCN(Cc3ccc(F)cc3)CC1)CC2=O	-5.55	17.6
CC(C)c1ncncc1C(=O)NCCN1CCCS1(=O)=O	-2.86	6.66
Cc1cccc(NC2CCN(C(=O)Nc3cccc4[nH]ccc34)CC2)n1	-0.4	-50

Structure (SMILES)	Percent Effect [1] [%]	Percent Effect [2] [%]
CC(C)Cc1noc(CN2CCCC(Cn3cncn3)C2)n1 (stereo not drawn)	-2.91	-14.7
Cc1ccccc1CSc1nc(N)cc(N2CCOC(C(N)=O)C2)n1 (stereo not drawn)	3.12	-13.5
O=S(=O)(Nc1cnn(C2CCOCC2)c1)c1ccc2c(c1)CCO2	0.452	-15.1
Cc1nn(C)c2sc(C(=O)N3CCCC(n4ccnc4C)C3)cc12 (stereo not drawn)	-1.41	-28.1
Cc1nc(C)n(CC2CCCCN2CCS(C)(=O)=O)n1 (stereo not drawn)	-3.09	-15.8
CC(C)(C)c1nc(CN2CCCC2CCc2ccccc2)no1 (stereo not drawn)	2.52	14.9
CS(=O)(=O)N1CCCCCC1C1CCN(c2ncccc2C#N)CC1 (stereo not drawn)	-0.456	27.9
CC(C)(C)c1ccc(C2(C(=O)NCCS(N)(=O)=O)CC2)cc1	13.3	-15.1
CCn1ccnc1CN1CCN(Cc2ccccn2)CC1C (stereo not drawn)	-1.39	-13.6
CC1=NN(c2ccc(C(=O)N3CCCC(n4ccnc4)C3)cc2)CC1 (stereo not drawn)	1.08	-30.6
CC(C)NC(=O)C1CN(C(=O)c2ccco2)CC12CCOCC2 (stereo not drawn)	9.32	1.11
CCN1CCN(C(=O)C(C)N2CCN(Cc3nccn3C)CC2)CC1 (stereo not drawn)	0.262	-3.01
CN1CC(=O)N(c2ccccc2)CC12CCN(Cc1cccnc1)C2 (stereo not drawn)	-5.22	-7.54
COCC(NC(=O)c1cc[nH]n1)c1cccc(C(F)(F)F)c1 (stereo not drawn)	-7.45	-7.89
COc1ccccc1OCCN1CCC(N2CCNC2=O)CC1	-1.95	21
Cn1nccc1-c1ccc2nc(C3CCN(CCO)CC3)nn2c1	-1.83	-15.6
CN(C)C(=O)c1ccc(CNC(=O)NCCN(C)C2CCCC2)cc1	1.57	14.3
CC(C)NC(=O)CC1COC2(CCN(Cc3cccs3)CC2)C1 (stereo not drawn)	-0.0228	-27.2
CN1CC(=O)N(c2ccsc2)CC12CCN(C(=O)c1ccccc1)C2 (stereo not drawn)	2.85	-3.66
Cc1ccc(CN2CC[C@H]3[C@@H]2CCC(=O)N3CCN2CCCC2)s1	2.78	-33.4
Cc1cc(C)n(CC(C)CNC(=O)[C@@H](C)NC(=O)OC(C)(C)C)n1 (stereo partly drawn)	-1.38	9.62
COC(=O)C1CCN(C(=O)CN2CCN(c3cccc(C)c3)CC2)CC1	-0.137	-48.5
Cn1nc(COc2cccnc2)c2c1CCN(c1cnccn1)C2	10.9	7.98
CC(C)COCc1cncc2c1CCN(Cc1cnn(C)c1)C2	-0.981	-36.8
